For 66 compounds, inhibition results are on record in PubChem BioAssay AID492993 (Johns Hopkins Ion Channel Center, 2010).

About 200 (4.1%) of roughly 4,900 compounds were called active.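 Rule for the calls: active = thallium signal drop more than 5 SD beyond the mean of the no-compound control wells, seen in both duplicate plates; inactive = the rest.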 A selection follows.

The target in the experiment is Inward rectifier potassium channel 2 (Mus musculus) (UniProt P35561). Kind of experiment: mouse Kir2.1 channel inhibition, confirmation, selectivity assay for KCNK9 modulator project, cell-based, HEK293, thallium flux (AID 492993).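 For inhibition: signal is fluorescence rise after thallium addition divided by baseline fluorescence; plate controls were assay buffer only for no effect and full block by chlorpromazine control for full effect.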 Particulars: Kir2.1 cells, FluxOR thallium flux fluorescence, at 10 µM; stronger effect = higher value.
Inward rectifier potassium channel 2 (Mus musculus), sequence (P35561 whole entry, looked up): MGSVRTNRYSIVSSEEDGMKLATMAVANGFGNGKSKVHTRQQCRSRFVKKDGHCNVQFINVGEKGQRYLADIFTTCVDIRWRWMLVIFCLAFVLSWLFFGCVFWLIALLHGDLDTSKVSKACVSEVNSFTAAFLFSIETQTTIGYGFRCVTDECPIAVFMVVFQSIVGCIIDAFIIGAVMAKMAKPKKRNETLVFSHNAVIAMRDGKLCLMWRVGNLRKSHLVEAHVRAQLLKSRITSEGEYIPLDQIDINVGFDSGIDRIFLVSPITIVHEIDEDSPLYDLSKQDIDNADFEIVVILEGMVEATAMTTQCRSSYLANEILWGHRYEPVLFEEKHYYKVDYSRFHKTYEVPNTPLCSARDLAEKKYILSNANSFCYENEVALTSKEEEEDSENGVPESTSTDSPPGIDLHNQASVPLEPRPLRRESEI
`O=C(Nc1ccccc1[N+](=O)[O-])C1C(c2ccccc2)=C1c1ccccc1`: the inhibition entry is “inactive”.

`CCN(CC)C(=O)CC1(c2ccccc2OC)CCOC(C(C)C)C1` (stereo unspecified): the inhibition entry was “inactive”.

In the case of `CCOc1ccc(CN(Cc2ccco2)C(c2cccs2)c2nnnn2C(C)(C)C)cc1` (stereo unspecified), the inhibition entry is “inactive”.

As to `COc1ccc([N+](=O)[O-])cc1-c1nc2ccccc2nc1-c1ccccc1`, the inhibition entry was “inactive”.

On to `COc1ccc(C(C)=O)cc1COc1ccc(Cl)c(C)c1`, for which the inhibition result is “inactive”.

For the compound `CCOC(=O)c1c(NC(=O)CCCN2CCOCC2)sc2c1CC(C)(C)OC2`, the inhibition entry is “inactive”.

For the compound `O=C(CSCc1ccc(Br)cc1)Nc1ccc(S(=O)(=O)N2CCCCCC2)cc1`, the inhibition entry was “inactive”.

In the case of `Cc1ccc(N2CCN(S(=O)(=O)c3ccc(F)cc3)CC2)c(C)c1`, the inhibition result was “inactive”.

In the case of `O=C1CC(c2ccccc2)=NN1c1ccc([N+](=O)[O-])cc1`, the inhibition entry was “inactive”.

`CCCCCn1c(=O)c(C(=O)OCC)c(Cl)c2ccccc21`: the inhibition result was “inactive”.

Regarding `O=C(COC(=O)/C(=C/c1cccs1)c1cccs1)NCc1ccccc1Cl`, the inhibition entry was “inactive”.

On to `Cc1cccc(N(C)C(=O)CN2C(=O)COc3ccc(S(=O)(=O)N4CCCCCC4)cc32)c1`, for which the inhibition result is “inactive”.

In the case of `CCC(C)(C)n1nnnc1C(c1cccs1)N1CCN(c2nc3ccccc3s2)CC1` (stereo unspecified), the inhibition result is “inactive”.

Regarding `Cc1ccc(Cn2ccc(NC(=O)c3cc(C(C)C)on3)n2)cc1`, the inhibition entry is “inactive”.

In the case of `COc1cccc(-c2cnc(OC(C)(C)C)nc2OC(C)(C)C)c1`, the inhibition result is “inactive”.

Consider `CCc1ccccc1NC(=O)/C(=C/c1ccccc1)c1ccccc1`, for which the inhibition result is “inactive”.

Take `O=S(=O)(Nc1cccc(Oc2ccc(Cl)cc2)n1)c1ccc(F)cc1`: the inhibition entry was “inactive”.

Consider `Brc1ccc(C2CC(c3ccccc3)=Nc3ccccc3N2)cc1` (stereo unspecified), for which the inhibition entry was “inactive”.

With `COc1ccc(NC(=O)CN(C)CC(=O)Nc2cccc(C(F)(F)F)c2)cc1`, the inhibition result is “inactive”.

For `COc1ccc(-c2nc(CCNC(=O)c3ccc(Br)o3)cs2)cc1`, the inhibition result is “inactive”.

Turning to `Cc1ccc(C(=O)c2c(NC(=O)c3ccccc3)sc(C)c2C)cc1`, the inhibition result was “inactive”.

For the compound `Cc1ccc(C2=Nc3c(ccc4ccccc34)C(c3ccncc3)=NN2)cc1`, the inhibition result was “inactive”.

As to `Cc1ccc(OS(=O)(=O)c2ccc(-c3csc(C)n3)s2)c(C)c1`, the inhibition result is “inactive”.

In the case of `O=C(CNCCC1=CCCCC1)Nc1ccccc1N1CCCCCC1`, the inhibition was 34.5% (active).

Consider `O=C(Nc1nnc(SCc2ccc(Cl)cc2Cl)s1)C1COc2ccccc2O1` (stereo unspecified), for which the inhibition result is “inactive”.

Turning to `CCCCOC(=O)CCCc1ccc([N+](=O)[O-])cc1[N+](=O)[O-]`, the inhibition result was “inactive”.

For the compound `O=C1c2ccccc2S(=O)(=O)N1CC(O)Cn1c2ccccc2c2ccccc21` (stereo unspecified), the inhibition entry is “inactive”.

For the compound `COc1ccc(C(CCN(Cc2ccc(OC)c(OC)c2)C(=O)CCl)c2ccccc2)cc1` (stereo unspecified), the inhibition entry was “inactive”.

With `COc1ccc(C2CC(c3cccs3)=NN2c2ccccc2)cc1` (stereo unspecified), the inhibition entry is “inactive”.

`CCCCCCCCCCOC(=O)Cn1c(COc2ccc(C)cc2)[n+](C)c2ccccc21`: the inhibition is 60.5% (active).

Take `O=C(NCc1ccco1)c1ccc(NS(=O)(=O)c2cccc([N+](=O)[O-])c2)cc1`: the inhibition entry is “inactive”.

For `CCOc1ccc(C2c3[nH]c4ccccc4c3CCN2Cc2cccn2-c2ncccn2)cc1` (stereo unspecified), the inhibition entry is “inactive”.

Turning to `COc1cccc2cc(C(C)N(CCCN3CCOCC3)C(=O)Nc3ccc(Cl)cc3)oc12` (stereo unspecified), the inhibition entry is “inactive”.

For the compound `O=C(NCCCc1ccccc1)c1cc(COc2c(F)cccc2F)on1`, the inhibition entry was “inactive”.

Turning to `CCOc1ccc(OCc2ccc(C(=O)Nc3cccc(C)n3)o2)cc1`, the inhibition entry was “inactive”.

Consider `CCN(C(=O)COc1ccc(C(=O)c2ccccc2)cc1)c1ccccc1`, for which the inhibition result is “inactive”.

In the case of `O=C(/C=C/NNC(=O)c1cccc(Br)c1)c1ccccc1`, the inhibition entry was “inactive”.

As to `CN(C)S(=O)(=O)N1CCC(Oc2cccc(C(=O)NCCCC3CCCC3)c2)CC1`, the inhibition entry was “inactive”.

`COc1cc(Cl)c(C)cc1NC(=O)CSc1nnc(-c2ccco2)n1CC(C)C`: the inhibition result is “inactive”.

Regarding `Cc1ccc(C(=O)c2c(NC(=O)c3ccncc3)sc3c2CCCC3)cc1`, the inhibition entry was “inactive”.

Turning to `O=C(Nc1ccc(Oc2ccccc2)cc1)c1ccco1`, the inhibition result was “inactive”.

As for `Clc1ccc(Cl)c(Oc2ccc(Oc3nc(Cl)ccc3Cl)cc2)n1`, the inhibition result was “inactive”.

`CCCCCCCCCCOC(=O)Cn1c(COc2cccc(OC)c2)[n+](C)c2ccccc21`: the inhibition is 70% (active).

For `C/C(=N\NC(=S)Nc1ccc(C)cc1)c1cc2ccccc2o1`, the inhibition result was “inactive”.

`COc1ccc(-c2noc(CSc3ccc(C)cc3)n2)cc1`: the inhibition entry is “inactive”.

`Cc1cccc(NC(=O)CN2CCCN(S(=O)(=O)c3ccc(Br)s3)CC2)c1`: the inhibition entry was “inactive”.

In the case of `CCOc1cccc(OCCCOc2cccc3cccnc23)c1`, the inhibition result is “inactive”.

`Cc1nc(N2CCN(c3ccccn3)CC2)c2c(C)c(C(=O)Nc3ccc(F)c(Cl)c3)sc2n1`: the inhibition result was “inactive”.

Regarding `Cc1ccnc(N2CCN(C(=O)CSc3nc4ccccc4nc3N3CCCCC3)CC2)c1`, the inhibition entry is “inactive”.

For `Cc1ccc(OCc2cc(C(=O)N(C)CCc3ccccc3)no2)cc1C`, the inhibition result is “inactive”.

As for `CN(C)c1ccc(C(CNC(=O)c2ccc(F)cc2)c2c[nH]c3ccccc23)cc1` (stereo unspecified), the inhibition result is “inactive”.

`Cc1ccccc1CSc1nnc(CCCCCNC(=O)OC(C)(C)C)o1`: the inhibition result is “inactive”.

In the case of `CC1(C)CC(N2CCN(C(c3ccccc3)c3ccccc3)CC2)=CC(=[N+]2CCCCC2)C1`, the inhibition is 65% (active).

As for `COc1ccccc1NC(=O)CSc1nc2sc(C)c(C)c2c(=O)n1Cc1ccco1`, the inhibition entry was “inactive”.

Consider `COC(=O)C1=C(Nc2ccc(C)cc2)C=C(C)C(C(=O)OC)C1c1ccc(F)cc1` (stereo unspecified), for which the inhibition entry was “inactive”.

As to `COc1cccc(COc2ccc(N(C)S(=O)(=O)c3ccccc3)cc2)c1`, the inhibition result is “inactive”.

`Cc1[nH]c2ccccc2c1CCN(Cc1cccs1)C(=S)NC(C)(C)C`: the inhibition result was “inactive”.

As to `Cc1ccccc1N1CCN(Cc2nc(Cc3ccccc3F)no2)CC1`, the inhibition entry was “inactive”.

Take `Clc1ccc(CSc2nnc(/C=C/c3ccccc3)o2)c(Cl)c1`: the inhibition entry was “inactive”.

On to `O=C(OCC(=O)N(CCc1ccccc1)Cc1ccccc1)c1ccccc1[N+](=O)[O-]`, for which the inhibition result was “inactive”.

With `CCOC(=O)CSc1nc2c(sc(=S)n2CCc2ccccc2)c(=O)n1Cc1ccco1`, the inhibition result is “inactive”.

As for `Cc1cc2ccccn2c1C(=O)c1cccc(S(=O)(=O)N2CCOCC2)c1`, the inhibition entry is “inactive”.

For `Fc1ccc(Cn2nnnc2C(c2cccs2)N2CCCCCC2)cc1` (stereo unspecified), the inhibition result is “inactive”.

On to `CC1CCN(C(=O)c2ccc(CSc3ccc(Cl)cc3)cc2)CC1`, for which the inhibition result was “inactive”.

Consider `Oc1ccc(/C=N/Nc2nc(-c3ccccc3F)nc3ccccc23)c(O)c1`, for which the inhibition result was “inactive”.

As for `CC1CCN(C(=S)c2ccc(-c3ccc(Cl)cc3Cl)o2)CC1`, the inhibition result is “inactive”.

Usually inhibition stands for how much of the control response was suppressed.
